Data taken from the supplement of paper PMC10127200.
Counter-ions that a name gives are not always drawn.

System: OVCAR4
Test: Euclidean distance of Cell Painting phenotypic profile (signed KS, 77 features) to DMSO centroid (dimensionless distance); 5 or 10 uM (library dependent); higher = stronger phenotypic change vs DMSO (phenoactivity)
Conditions: 48 h
Summary of the method: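 Phenoactivity is defined as the Euclidean distance from a compound profile to the median vehicle profile. Each profile comprised 77 Harmony features, scored as signed Kolmogorov-Smirnov statistics versus same-plate vehicle wells, then plate-position corrected, correlation-weighted and replicate-averaged at the top dose. Five cancer lines and one healthy fibroblast line were exposed to library compounds for 48 h at 10 or 5 uM (0.1% DMSO final).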

Compound | Euclidean distance
CN(C)CCOc1ccc(/C(=C(/CCCl)c2ccccc2)c2ccccc2)cc1 [Toremifene Citrate] | 2.17
CS(=O)(=O)CCC#N [Dapansutrile (OLT1177)] | 1.45
Nc1ccn([C@@H]2O[C@H](CO)[C@@H](O)C2(F)F)c(=O)n1 [Gemcitabine] | 2.98
CCN1CCN(Cc2ccc(-c3cc4c(N[C@H](C)c5ccccc5)ncnc4[nH]3)cc2)CC1 | 1.02
Cc1ccc(C(=O)Nc2ccc(CN3CCN(C)CC3)c(C(F)(F)F)c2)cc1C#Cc1cnc2cccnn12 | 4.29
Cc1cc(CC(C)CC(C)(C)C)n(O)c(=O)c1 (centres undefined) [Piroctone Olamine] | 4.49
CNC(=O)c1cc(Oc2ccc3nc(N[C@@H]4CCCC[C@H]4O)sc3c2)ccn1 | 1.22
COc1ccccc1S(=O)(=O)Nc1ccc2c(c1)CN(C)C(=O)N2 | 1.87
O=c1[nH]c(=O)n([C@H]2C[C@H](O)[C@@H](CO)O2)cc1I [Idoxuridine] | 1.42
C[C@]12CCC(=O)C=C1CC[C@@H]1[C@@H]2[C@@H](O)C[C@@]2(C)[C@H]1CC[C@]2(O)C(=O)CO [Hydrocortisone] | 2.31
CCOC(=O)[C@H](CCc1ccccc1)N[C@@H](C)C(=O)N1CCC[C@H]1C(=O)O [Enalapril Maleate] | 1.28
O=S1(=O)CCN(CN2CCS(=O)(=O)NC2)CN1 [Taurolidine] | 1.46
CC(=O)O[C@H]1Cc2ccccc2N(C(N)=O)c2ccccc21 [Eslicarbazepine Acetate] | 1.64
C[C@]12CC[C@@H]3c4ccc(OC(=O)c5ccccc5)cc4CC[C@H]3[C@@H]1CC[C@@H]2O [Estradiol Benzoate] | 1.01
